Assay results from PubChem BioAssay AID1347076 (National Center for Advancing Translational Sciences (NCATS), 2019).
Out of some 400,000 compounds screened, about 13,000 (3.2%) were called active. Inconclusive results (about 18%) are left out. Calls follow the shape of the dose curve; as a rule, active = well fitted cell-killing curve with a large enough effect; inconclusive = small, poorly fitted or top-dose-only effect, or effect the other way; inactive = flat fitted curve, though single readings scatter. Shown is part of a subset that was picked to be rich in actives. A call without a number means that no potency is given here.
Potency is read from the fitted curve at half-maximal effect.

Experiment: qHTS assay for MDR1-selective chemotherapeutics: Primary screen using the drug-selected MDR subline cells KB-V1; also: nearly all actives have a fitted effect of over 60% in size
Details: KB-V1 MDR cells viability, CellTiter-Glo, 72 h; series mostly up to 46.1 µM
Summary of the method: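 qHTS viability screen in drug-selected KB-V1 MDR cells: 72 h compound treatment at 37 degrees C, ATP luminescence end point.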
In the case of O=C(CCCN1C(=O)C(c2ccccc2)Oc2cccnc21)Nc1ccccc1Br (centres undefined), the Potency is reported as “inactive”.
For Cc1cccc(NC(=O)c2ccc(OCC(=O)NCc3ccccc3)cc2)c1C, the Potency was 14.6 µM (active).
With Cc1ccc(NS(=O)(=O)c2ccc(C(C)(C)C)cc2)cn1 the Potency was “inactive”.
With CCOC(=O)N1C(=O)C[C@](Sc2ccc(C)cc2)(C(=O)OC)[C@H]1c1ccccc1 the Potency was “inactive”.
In the case of C[C@@H]1CN([C@H](C)CO)C(=O)CCCn2cc(nn2)CO[C@H]1CN(C)S(=O)(=O)c1ccc(Oc2ccccc2)nc1, the Potency is reported as “inactive”.
In the case of Cc1ccc(CNC(=O)CN2CCN(Cc3ccc(Cl)cc3)C2=O)cc1, the Potency is reported as “inactive”.
In the case of Cc1cccc(Cn2c(CN3CCC(C(=O)NCc4ccccc4Cl)CC3)cc3ccccc32)c1, the Potency is reported as “inactive”.
In the case of CSc1ccc(CNC(=O)C2(C)CCCN2C)cc1 (centres undefined), the Potency is reported as “inactive”.
For CCCCNC(=O)C[C@@H]1C[C@@]2(C(=O)OCC)CCC=C2N(Cc2ccco2)C1=O, the Potency was “inactive”.
For CC(=O)Nc1ccc(NC(=O)c2cc3sccc3n2Cc2ccc(F)cc2)cc1, the Potency was “inactive”.
For COc1ccc(CCNC(=O)C2CCCN(Cc3nc(-c4cccc(Cl)c4)oc3C)C2)cc1OC (centres undefined), the Potency was 5.8 µM (active).
For Cc1ccc(S(=O)(=O)c2cn(Cc3ccccc3)c3cc(N4CCCC4)c(F)cc3c2=O)c(C)c1, the Potency was “inactive”.
For N#CC1=C(SCc2ccc(C#N)cc2)N=C(N)C(c2nc(-c3ccccc3)cs2)C12CCCCC2 (centres undefined), the Potency was “inactive”.
For CN(C)S(=O)(=O)c1cccc(NC(=O)COC(=O)/C=C/c2cccs2)c1, the Potency was “inactive”.
With C=C1C=C(C(F)F)n2ncc(C(=O)NCCc3ccccc3OC)c2N1 the Potency was “inactive”.
For CCCNC(=O)C1CC(=O)N(c2ccc(OCc3ccccc3)cc2)C1 (centres undefined), the Potency was “inactive”.
In the case of O=C(Nc1ccc(F)cc1F)c1cnn(-c2ccc(F)cc2)c1-n1cccc1, the Potency is reported as “inactive”.
In the case of Cn1c(=O)[nH]c(=O)c2c1nc(CN1CCN(c3ccccc3F)CC1)n2CCc1ccccc1, the Potency is reported as “inactive”.
In the case of COc1ccc(-c2ccc(C(=O)NCCN3CCOCC3)c3occc23)c(C)c1, the Potency is reported as “inactive”.
For Cc1ccc(NC(=O)C2CCCN2C(=O)OCc2ccccc2)cc1C (centres undefined), the Potency was “inactive”.
With CC(=O)/C(=N\Nc1ccc(Cl)cc1Cl)Sc1cccc2cccnc12 the Potency was 18.4 µM (active).
For N#Cc1ccc(C2N=C(c3ccccc3)NO2)cc1 (centres undefined), the Potency was 18.4 µM (active).
For COc1ccc(NC(=O)CSc2nc(NS(=O)(=O)c3ccc(C)cc3)cc(=O)[nH]2)cc1, the Potency was 3.66 µM (active).
In the case of CC(=O)c1c(N2CCN(c3ccc(F)cc3)CC2)nc(=S)n(-c2ccccc2)c1C, the Potency is reported as “inactive”.
In the case of O=S(=O)(c1ccccc1)N1CCc2ccccc21, the Potency is reported as “inactive”.
With O=C(NCc1ccc(F)cc1)c1cc(C2CCCCN2C(=O)c2ccccn2)on1 (centres undefined) the Potency was “inactive”.
With CCS(=O)(=O)c1nc(S(=O)(=O)c2ccc(C)cc2)c(NCc2ccc(Cl)cc2)s1 the Potency was “inactive”.
With COc1ccc(CCNS(=O)(=O)c2cc(-c3cc(C)no3)ccc2C)cc1OC the Potency was “inactive”.
With Cc1oc(C)c2c(=O)cc(-c3ccc4c(c3)OCO4)cc(OC(=O)c3ccc(Cl)cc3)c12 the Potency was “inactive”.
In the case of Cc1ccc(CC(=O)Nc2ccc(S(=O)(=O)N3CCOCC3)cc2)cc1C, the Potency is reported as “inactive”.
For CCOc1ccc2[nH]c(=S)sc2c1, the Potency was “inactive”.
For COCCCNC(NC(=O)c1ccc(OC)cc1)C(Cl)(Cl)Cl (centres undefined), the Potency was “inactive”.
In the case of CCOC(=O)C1(S(=O)(=O)c2ccccc2)CCN(Cc2ccccc2)CC1, the Potency is reported as 16.4 µM (active).
With Cc1cccc(C)c1NC(=O)CNC(=O)c1ccc(N2CCOCC2)c([N+](=O)[O-])c1 the Potency was “inactive”.
For COc1cc(NC(=O)Cn2nc(-c3ccc(C)c(C)c3)ccc2=O)cc(OC)c1, the Potency was “inactive”.
For CC(=O)c1nn(-c2ccccc2)c(=Nc2ccccc2)cc1C, the Potency was “inactive”.
In the case of COc1ccc(NC(=O)N(C)C[C@@H]2OCc3cn(nn3)CCCC(=O)N([C@H](C)CO)C[C@H]2C)c(OC)c1, the Potency is reported as “inactive”.
For COc1ccc2nc(-c3ccccn3)ccc2c1, the Potency was “inactive”.
With O=C(Cn1nnc(-c2ccc(CN3CCOCC3)cc2)n1)NC1CCCCC1 the Potency was 23.1 µM (active).
With COC(=O)c1ccc2nc(-c3ccccc3)c(Cc3ccc(OC)cc3C)n2c1 the Potency was 23.1 µM (active).
In the case of O=C(Nc1cccc(S(=O)(=O)N2CCCCC2)c1)c1cncc(Br)c1, the Potency is reported as “inactive”.
In the case of Cc1ccc(CN(C)C[C@@H]2OCc3cnnn3CCCC(=O)N([C@@H](C)CO)C[C@H]2C)cc1, the Potency is reported as “inactive”.
With O=C(CSc1ncc(CO)n1Cc1ccc(F)cc1)NCc1ccco1 the Potency was “inactive”.
In the case of CC(=O)c1ccc(NC(=O)c2nc(-c3ccc(C)cc3)n3c2CCCCC3)cc1, the Potency is reported as 20.6 µM (active).
In the case of CSc1nc(-c2ccccc2)nc(C(Cl)Cl)n1, the Potency is reported as 11.6 µM (active).
In the case of COc1ccc(NC(=O)N2CCCC(C(=O)Nc3ccccc3OC)C2)cc1 (centres undefined), the Potency is reported as “inactive”.
In the case of COc1ccc(C/C(C)=N/NC(=O)c2cc(C)oc2C)cc1, the Potency is reported as “inactive”.
With Cc1ccccc1CN1C(=O)CSCC1(C)C(=O)Nc1c(C)cccc1C (centres undefined) the Potency was “inactive”.
In the case of CCCNC(=O)C1(C)CCN(C(=O)c2cc(F)ccc2C)C1 (centres undefined), the Potency is reported as “inactive”.
